# Article PMC7862700, “An all-to-all approach to the identification of sequence-specific readers for epigenetic DNA modifications on cytosine”
# Assays:
# Experiment in all cases: DAPPL (digital affinity profiling via proximity ligation, sequencing); 10 mM Tris-HCl pH 7.5, 50 mM NaCl, 1 mM DTT, 4% glycerol, room temperature, 30 min; GST-TFs on glutathione beads, 16-mer random dsDNA library, 0.1% formaldehyde crosslink after washing; high values mean tight binding
# [1] = target: T1, FEV (Homo sapiens, UniProt Q99581 1-238); details: protein: recombinant; tags: N-terminal GST; dsDNA, one strand shown
# T1 sequence: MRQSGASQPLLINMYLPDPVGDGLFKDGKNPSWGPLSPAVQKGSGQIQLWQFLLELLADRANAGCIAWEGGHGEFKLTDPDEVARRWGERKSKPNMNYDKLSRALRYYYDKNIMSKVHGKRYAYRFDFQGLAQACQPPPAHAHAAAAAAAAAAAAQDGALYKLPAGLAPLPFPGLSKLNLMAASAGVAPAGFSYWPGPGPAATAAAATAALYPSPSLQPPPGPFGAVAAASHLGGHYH
# Summary of the method: (§1)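 Human transcription factors were made in yeast as GST fusions, captured on glutathione beads and barcoded with DNA. With a tag-only sample included, the pool was incubated with 200 nmole of a random double-stranded 16-mer DNA library in Tris/NaCl/DTT/glycerol buffer at room temperature for 30 min, then crosslinked with 0.1% formaldehyde after washing, ligated by proximity, amplified and sequenced. For binding signal, each hexamer's read frequency for a factor is divided by its frequency for the tag-only sample.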
# [2] = target: ETV5 (Homo sapiens, UniProt P41161 1-510); details: protein: recombinant; tags: N-terminal GST; dsDNA, one strand shown
# ETV5, sequence (P41161 whole entry): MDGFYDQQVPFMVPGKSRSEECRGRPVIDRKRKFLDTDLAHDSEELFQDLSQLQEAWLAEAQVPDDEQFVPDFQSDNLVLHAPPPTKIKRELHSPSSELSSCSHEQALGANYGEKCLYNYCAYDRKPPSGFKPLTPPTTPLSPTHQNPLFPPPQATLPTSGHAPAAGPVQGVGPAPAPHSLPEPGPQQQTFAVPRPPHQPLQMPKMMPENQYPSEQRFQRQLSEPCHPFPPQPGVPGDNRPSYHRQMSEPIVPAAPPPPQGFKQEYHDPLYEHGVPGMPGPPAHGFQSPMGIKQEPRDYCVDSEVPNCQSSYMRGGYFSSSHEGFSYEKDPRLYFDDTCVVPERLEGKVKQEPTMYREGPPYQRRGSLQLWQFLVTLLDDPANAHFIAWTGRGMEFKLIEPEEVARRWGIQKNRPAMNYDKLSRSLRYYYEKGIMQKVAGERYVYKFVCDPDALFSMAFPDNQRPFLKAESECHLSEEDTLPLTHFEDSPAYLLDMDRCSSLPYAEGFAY
# Summary of the method: as §1
# [3] = target: HSF1 (Homo sapiens, UniProt Q00613 1-529); details: protein: recombinant; tags: N-terminal GST; chain copies: 3; dsDNA, one strand shown
# HSF1, sequence (Q00613 whole entry): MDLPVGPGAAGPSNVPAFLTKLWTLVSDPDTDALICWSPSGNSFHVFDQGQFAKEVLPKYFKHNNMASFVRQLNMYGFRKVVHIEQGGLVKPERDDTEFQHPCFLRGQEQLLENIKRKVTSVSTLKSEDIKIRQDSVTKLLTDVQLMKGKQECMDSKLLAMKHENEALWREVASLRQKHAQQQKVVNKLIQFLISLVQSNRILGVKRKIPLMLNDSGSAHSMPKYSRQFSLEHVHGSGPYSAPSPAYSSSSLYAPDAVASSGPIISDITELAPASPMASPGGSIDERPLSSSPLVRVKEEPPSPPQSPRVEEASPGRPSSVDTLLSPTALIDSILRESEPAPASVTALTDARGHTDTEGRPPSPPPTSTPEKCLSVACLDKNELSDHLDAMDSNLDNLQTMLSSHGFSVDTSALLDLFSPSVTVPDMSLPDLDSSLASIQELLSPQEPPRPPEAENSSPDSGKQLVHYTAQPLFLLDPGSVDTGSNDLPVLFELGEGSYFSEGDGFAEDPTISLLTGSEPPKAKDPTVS
# Summary of the method: as §1
# [4] = target: T2, SPIC (Homo sapiens, UniProt Q8N5J4 1-248); details: protein: recombinant; tags: N-terminal GST; dsDNA, one strand shown
# T2 sequence: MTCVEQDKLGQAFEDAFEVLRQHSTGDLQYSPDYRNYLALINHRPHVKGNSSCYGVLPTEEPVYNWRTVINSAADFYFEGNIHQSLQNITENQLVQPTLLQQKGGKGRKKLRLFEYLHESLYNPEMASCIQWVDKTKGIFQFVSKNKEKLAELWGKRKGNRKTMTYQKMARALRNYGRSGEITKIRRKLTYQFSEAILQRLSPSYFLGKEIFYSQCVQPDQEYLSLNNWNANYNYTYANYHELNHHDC
# Summary of the method: as §1
# [5] = target: ELF4 (Homo sapiens, UniProt Q99607 1-663); details: protein: recombinant; tags: N-terminal GST; dsDNA, one strand shown
# ELF4, sequence (Q99607 whole entry): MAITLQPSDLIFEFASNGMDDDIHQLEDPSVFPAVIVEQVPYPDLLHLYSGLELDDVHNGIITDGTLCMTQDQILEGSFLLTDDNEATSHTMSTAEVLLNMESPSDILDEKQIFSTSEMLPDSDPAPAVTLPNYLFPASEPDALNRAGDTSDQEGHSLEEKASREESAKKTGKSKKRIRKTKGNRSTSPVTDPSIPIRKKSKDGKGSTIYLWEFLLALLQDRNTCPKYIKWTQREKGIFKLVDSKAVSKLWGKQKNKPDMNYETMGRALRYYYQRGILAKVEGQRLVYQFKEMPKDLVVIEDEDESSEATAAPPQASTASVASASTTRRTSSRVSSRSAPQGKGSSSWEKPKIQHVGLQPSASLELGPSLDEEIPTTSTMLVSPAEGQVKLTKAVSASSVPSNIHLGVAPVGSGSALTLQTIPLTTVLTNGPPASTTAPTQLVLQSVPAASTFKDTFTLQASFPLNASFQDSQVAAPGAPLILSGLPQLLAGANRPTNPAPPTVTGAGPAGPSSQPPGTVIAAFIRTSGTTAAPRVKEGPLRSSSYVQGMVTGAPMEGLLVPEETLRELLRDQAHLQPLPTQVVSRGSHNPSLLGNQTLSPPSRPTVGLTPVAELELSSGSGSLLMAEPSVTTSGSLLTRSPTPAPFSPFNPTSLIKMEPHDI
# Summary of the method: as §1
# [6] = target: T3, ELK4 (Homo sapiens, UniProt P28324-2 1-405); details: protein: recombinant; tags: N-terminal GST; dsDNA, one strand shown
# T3 sequence: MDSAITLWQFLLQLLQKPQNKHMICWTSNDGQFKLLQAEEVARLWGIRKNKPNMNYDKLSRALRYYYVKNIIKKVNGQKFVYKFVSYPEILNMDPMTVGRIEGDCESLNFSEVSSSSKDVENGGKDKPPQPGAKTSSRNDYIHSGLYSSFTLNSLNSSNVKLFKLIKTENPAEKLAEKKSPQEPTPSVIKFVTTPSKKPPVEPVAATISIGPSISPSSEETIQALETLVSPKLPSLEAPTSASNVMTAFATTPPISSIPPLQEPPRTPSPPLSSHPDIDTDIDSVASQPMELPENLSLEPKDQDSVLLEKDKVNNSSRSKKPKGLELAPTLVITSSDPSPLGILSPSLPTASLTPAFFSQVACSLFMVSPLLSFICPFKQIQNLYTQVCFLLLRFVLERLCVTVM
# Summary of the method: as §1
# [7] = target: T4, ETV2 (Homo sapiens, UniProt O00321 1-342); details: protein: recombinant; tags: N-terminal GST; dsDNA, one strand shown
# T4 sequence: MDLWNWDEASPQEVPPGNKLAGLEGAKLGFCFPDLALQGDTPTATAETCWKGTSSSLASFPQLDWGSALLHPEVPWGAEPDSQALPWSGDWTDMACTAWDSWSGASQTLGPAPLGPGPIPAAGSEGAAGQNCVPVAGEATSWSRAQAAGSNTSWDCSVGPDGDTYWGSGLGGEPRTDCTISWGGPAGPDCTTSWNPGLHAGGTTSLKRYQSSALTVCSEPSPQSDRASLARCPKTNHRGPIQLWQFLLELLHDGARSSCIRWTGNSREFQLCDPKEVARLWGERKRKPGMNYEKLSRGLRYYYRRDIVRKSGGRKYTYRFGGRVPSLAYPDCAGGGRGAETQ
# Summary of the method: as §1
# [8] = target: T5, ELF3 (Homo sapiens, UniProt P78545 1-371); details: protein: recombinant; tags: N-terminal GST; dsDNA, one strand shown
# T5 sequence: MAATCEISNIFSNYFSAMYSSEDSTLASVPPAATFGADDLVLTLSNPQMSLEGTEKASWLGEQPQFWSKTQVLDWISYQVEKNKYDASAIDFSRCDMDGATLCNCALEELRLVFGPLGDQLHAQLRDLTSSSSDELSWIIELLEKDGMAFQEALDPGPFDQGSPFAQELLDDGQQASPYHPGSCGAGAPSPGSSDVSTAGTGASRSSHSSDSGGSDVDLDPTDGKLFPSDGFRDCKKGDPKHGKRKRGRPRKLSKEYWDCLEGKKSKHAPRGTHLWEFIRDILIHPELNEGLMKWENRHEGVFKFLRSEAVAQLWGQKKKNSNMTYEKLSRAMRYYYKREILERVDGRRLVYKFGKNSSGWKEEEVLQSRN
# Summary of the method: as §1
# [9] = target: CRX (Homo sapiens, UniProt O43186 1-299); details: protein: recombinant; tags: N-terminal GST; dsDNA, one strand shown
# CRX, sequence (O43186 whole entry): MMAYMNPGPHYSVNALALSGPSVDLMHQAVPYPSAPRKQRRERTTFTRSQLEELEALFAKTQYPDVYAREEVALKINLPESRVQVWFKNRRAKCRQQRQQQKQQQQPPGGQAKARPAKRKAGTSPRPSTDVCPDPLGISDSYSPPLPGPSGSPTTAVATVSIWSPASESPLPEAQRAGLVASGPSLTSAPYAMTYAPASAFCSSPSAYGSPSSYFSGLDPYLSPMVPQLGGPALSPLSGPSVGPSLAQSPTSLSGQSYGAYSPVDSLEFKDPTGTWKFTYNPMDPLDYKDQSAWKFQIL
# Summary of the method: as §1
# [10] = target: ETV1 (Homo sapiens, UniProt P50549 1-477); details: protein: recombinant; tags: N-terminal GST; dsDNA, one strand shown
# ETV1, sequence (P50549 whole entry): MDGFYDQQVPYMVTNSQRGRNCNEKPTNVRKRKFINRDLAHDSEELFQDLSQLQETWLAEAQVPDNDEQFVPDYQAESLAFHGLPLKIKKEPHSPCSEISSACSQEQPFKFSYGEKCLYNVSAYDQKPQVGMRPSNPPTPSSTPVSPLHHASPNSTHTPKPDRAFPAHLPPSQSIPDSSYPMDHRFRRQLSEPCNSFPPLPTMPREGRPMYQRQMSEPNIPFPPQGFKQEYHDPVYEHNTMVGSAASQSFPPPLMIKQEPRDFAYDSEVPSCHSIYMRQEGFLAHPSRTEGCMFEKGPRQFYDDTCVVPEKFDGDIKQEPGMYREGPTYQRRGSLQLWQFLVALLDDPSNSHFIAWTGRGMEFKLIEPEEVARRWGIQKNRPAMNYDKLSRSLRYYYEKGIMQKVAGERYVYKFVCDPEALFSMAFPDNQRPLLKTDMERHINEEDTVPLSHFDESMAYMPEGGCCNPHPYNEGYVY
# Summary of the method: as §1
# [11] = target: T6, ERF (Homo sapiens, UniProt P50548 1-548); details: protein: recombinant; tags: N-terminal GST; dsDNA, one strand shown
# T6 sequence: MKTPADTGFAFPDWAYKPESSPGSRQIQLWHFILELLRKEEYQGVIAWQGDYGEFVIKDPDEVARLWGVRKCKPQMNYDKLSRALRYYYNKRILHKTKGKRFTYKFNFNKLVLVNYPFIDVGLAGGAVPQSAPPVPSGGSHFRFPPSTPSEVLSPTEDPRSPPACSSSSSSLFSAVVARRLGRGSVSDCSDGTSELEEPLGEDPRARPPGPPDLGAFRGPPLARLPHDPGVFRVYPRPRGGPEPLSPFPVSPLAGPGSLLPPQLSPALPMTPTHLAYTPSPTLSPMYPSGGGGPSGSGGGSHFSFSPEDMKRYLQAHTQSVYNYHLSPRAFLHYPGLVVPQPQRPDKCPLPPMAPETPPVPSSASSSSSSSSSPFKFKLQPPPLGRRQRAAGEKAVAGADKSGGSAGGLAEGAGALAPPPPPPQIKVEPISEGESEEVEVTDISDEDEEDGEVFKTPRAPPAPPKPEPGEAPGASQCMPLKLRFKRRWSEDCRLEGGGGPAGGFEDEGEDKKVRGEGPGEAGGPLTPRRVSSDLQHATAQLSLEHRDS
# Summary of the method: as §1
# [12] = target: T7, ETV3L (Homo sapiens, UniProt Q6ZN32 1-361); details: protein: recombinant; tags: N-terminal GST; dsDNA, one strand shown
# T7 sequence: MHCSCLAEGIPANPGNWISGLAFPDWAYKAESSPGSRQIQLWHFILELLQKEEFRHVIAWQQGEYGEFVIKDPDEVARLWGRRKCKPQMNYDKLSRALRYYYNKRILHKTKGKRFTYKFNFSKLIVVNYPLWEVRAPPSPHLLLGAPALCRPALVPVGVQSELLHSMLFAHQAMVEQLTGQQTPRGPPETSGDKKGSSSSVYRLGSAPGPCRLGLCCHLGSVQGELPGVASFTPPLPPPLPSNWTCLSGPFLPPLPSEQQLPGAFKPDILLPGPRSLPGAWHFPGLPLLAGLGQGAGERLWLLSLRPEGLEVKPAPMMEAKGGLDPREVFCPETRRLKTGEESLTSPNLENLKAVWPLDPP
# Summary of the method: as §1
# [13] = target: T8, ETS2 (Homo sapiens, UniProt P15036 1-469); details: protein: recombinant; tags: N-terminal GST; dsDNA, one strand shown
# T8 sequence: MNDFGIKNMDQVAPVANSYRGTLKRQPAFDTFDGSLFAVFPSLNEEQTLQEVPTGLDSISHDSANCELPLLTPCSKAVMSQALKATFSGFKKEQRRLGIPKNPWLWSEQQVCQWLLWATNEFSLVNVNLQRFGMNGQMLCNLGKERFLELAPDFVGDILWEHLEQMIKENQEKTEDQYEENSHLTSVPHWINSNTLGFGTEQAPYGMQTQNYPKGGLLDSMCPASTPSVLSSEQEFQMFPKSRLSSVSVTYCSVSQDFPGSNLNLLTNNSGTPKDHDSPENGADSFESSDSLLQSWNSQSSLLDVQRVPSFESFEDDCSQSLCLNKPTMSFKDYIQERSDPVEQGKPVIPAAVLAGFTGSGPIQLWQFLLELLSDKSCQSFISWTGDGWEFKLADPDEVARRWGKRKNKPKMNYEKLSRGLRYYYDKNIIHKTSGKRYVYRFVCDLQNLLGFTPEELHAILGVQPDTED
# Summary of the method: as §1
# [14] = target: T9, SPDEF (Homo sapiens, UniProt O95238 1-335); details: protein: recombinant; tags: N-terminal GST; dsDNA, one strand shown
# T9 sequence: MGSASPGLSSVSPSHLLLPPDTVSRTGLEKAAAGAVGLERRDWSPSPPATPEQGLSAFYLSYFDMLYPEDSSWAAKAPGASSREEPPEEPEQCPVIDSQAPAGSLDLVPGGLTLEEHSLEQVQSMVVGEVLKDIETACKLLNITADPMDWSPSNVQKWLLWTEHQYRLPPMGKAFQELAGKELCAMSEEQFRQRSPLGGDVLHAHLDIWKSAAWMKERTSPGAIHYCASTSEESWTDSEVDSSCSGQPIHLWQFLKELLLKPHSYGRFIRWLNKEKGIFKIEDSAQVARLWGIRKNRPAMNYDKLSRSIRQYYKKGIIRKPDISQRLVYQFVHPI
# Summary of the method: as §1
# [15] = target: T10, ETV7 (Homo sapiens, UniProt Q9Y603 1-341); details: protein: recombinant; tags: N-terminal GST; dsDNA, one strand shown
# T10 sequence: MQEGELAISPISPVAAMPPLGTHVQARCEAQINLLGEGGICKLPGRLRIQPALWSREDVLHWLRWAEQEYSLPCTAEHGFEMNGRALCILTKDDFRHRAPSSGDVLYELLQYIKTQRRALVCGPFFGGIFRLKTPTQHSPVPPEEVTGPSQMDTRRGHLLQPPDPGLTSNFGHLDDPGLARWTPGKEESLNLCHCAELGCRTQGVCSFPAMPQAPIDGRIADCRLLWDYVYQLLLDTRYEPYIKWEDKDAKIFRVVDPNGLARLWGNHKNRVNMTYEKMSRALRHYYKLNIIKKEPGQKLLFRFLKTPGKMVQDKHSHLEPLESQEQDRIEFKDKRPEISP
# Summary of the method: as §1
# [16] = target: T11, ELF5 (Homo sapiens, UniProt Q9UKW6-2 1-255); details: protein: recombinant; tags: N-terminal GST; dsDNA, one strand shown
# T11 sequence: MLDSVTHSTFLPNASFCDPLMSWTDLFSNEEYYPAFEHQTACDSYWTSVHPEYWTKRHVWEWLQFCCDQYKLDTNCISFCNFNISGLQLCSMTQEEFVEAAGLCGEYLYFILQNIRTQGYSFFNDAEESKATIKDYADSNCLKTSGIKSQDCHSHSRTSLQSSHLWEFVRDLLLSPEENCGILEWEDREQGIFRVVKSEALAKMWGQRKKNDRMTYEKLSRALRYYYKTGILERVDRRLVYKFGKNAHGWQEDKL
# Summary of the method: as §1
# [17] = target: T12, ETV3 (Homo sapiens, UniProt P41162-2 1-143); details: protein: recombinant; tags: N-terminal GST; dsDNA, one strand shown
# T12 sequence: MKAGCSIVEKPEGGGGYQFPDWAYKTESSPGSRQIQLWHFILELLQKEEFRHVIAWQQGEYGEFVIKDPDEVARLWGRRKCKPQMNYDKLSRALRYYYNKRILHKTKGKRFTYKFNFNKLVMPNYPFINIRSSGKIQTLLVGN
# Summary of the method: as §1
# [18] = target: ETV6 (Homo sapiens, UniProt P41212 1-452); details: protein: recombinant; tags: N-terminal GST; dsDNA, one strand shown
# ETV6, sequence (P41212 whole entry): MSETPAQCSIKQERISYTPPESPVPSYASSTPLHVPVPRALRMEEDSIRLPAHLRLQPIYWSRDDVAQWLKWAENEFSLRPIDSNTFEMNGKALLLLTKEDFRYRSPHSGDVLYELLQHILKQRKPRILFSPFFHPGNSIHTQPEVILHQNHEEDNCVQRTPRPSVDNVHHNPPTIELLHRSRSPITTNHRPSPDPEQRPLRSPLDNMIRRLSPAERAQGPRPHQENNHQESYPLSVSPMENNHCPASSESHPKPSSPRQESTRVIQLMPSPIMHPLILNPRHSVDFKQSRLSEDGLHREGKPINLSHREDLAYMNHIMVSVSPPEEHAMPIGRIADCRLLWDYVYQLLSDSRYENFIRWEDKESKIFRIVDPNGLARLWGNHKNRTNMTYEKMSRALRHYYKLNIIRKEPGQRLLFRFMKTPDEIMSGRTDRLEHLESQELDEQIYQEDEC
# Summary of the method: as §1
sequence,measurement,setting,value
TAGATG,binding signal,[1],"1.22 fold enrichment (6-mer frequency, TF over GST control)"
same,binding signal,[2],"1.22 fold enrichment (6-mer frequency, TF over GST control)"
same,binding signal,[3],"1.66 fold enrichment (6-mer frequency, TF over GST control)"
same,binding signal,[4],"1.57 fold enrichment (6-mer frequency, TF over GST control)"
same,binding signal,[5],"1.18 fold enrichment (6-mer frequency, TF over GST control)"
same,binding signal,[6],"1.3 fold enrichment (6-mer frequency, TF over GST control)"
same,binding signal,[7],"1.37 fold enrichment (6-mer frequency, TF over GST control)"
same,binding signal,[8],"1.32 fold enrichment (6-mer frequency, TF over GST control)"
same,binding signal,[9],"1.52 fold enrichment (6-mer frequency, TF over GST control)"
same,binding signal,[10],"1.15 fold enrichment (6-mer frequency, TF over GST control)"
same,binding signal,[11],"1.54 fold enrichment (6-mer frequency, TF over GST control)"
same,binding signal,[12],"1.36 fold enrichment (6-mer frequency, TF over GST control)"
same,binding signal,[13],"1.3 fold enrichment (6-mer frequency, TF over GST control)"
same,binding signal,[14],"1.35 fold enrichment (6-mer frequency, TF over GST control)"
same,binding signal,[15],"1.33 fold enrichment (6-mer frequency, TF over GST control)"
same,binding signal,[16],"1.27 fold enrichment (6-mer frequency, TF over GST control)"
same,binding signal,[17],"1.22 fold enrichment (6-mer frequency, TF over GST control)"
same,binding signal,[18],"1.24 fold enrichment (6-mer frequency, TF over GST control)"
